Results on 4 compounds are retold here after PubChem BioAssay.

The source made the active and inactive calls.

Assay [1] in a line: optical density shifts of acrAB sulA E. coli – strain DRC41, OD650, 48 h, E. coli filamentation inducer project, primary screen (AID 1152).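 Further: E. coli MC1000 strain DRC41 lacking acrAB efflux pump and sulA.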 Particulars: higher = more signal, called active from +8 up or from −8 down.
The nature of assay [2]: probe aLefty1 binding on compound microarray – biochemical, small-molecule microarray, 635/667 nm fluorescence, primary screen (AID 1153).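 Further: score merges spot fluorescence with signal-to-noise ratio from the scanned slide images.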 The following applies: higher = more signal.
Assay [3] can be described thus: plasmodial surface anion channel blockers, osmotic lysis – cell-based, P. falciparum Indochina, OD700, 1 h, primary screen (AID 1154). The following applies: P. falciparum Indochina infected RBC osmotic lysis, higher = more signal, called active from +8 up or from −8 down.
A short description of assay [4]: plasmodial surface anion channel blockers, osmotic lysis – cell-based, P. falciparum Indochina, OD700, 2 h, primary screen (AID 1155).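 Further: lysis reports solute entry through the parasite surface anion channel PSAC.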 Particulars: P. falciparum Indochina infected erythrocytes, higher = more signal, called active from +8 up or from −8 down.
Assay [5] is described as follows: changes in parasitized red cell lysis, either direction – P. falciparum Indochina, OD700, 3 h, PSAC antagonist project, primary screen (AID 1156). Particulars: P. falciparum-infected erythrocytes, osmotic lysis, higher = more signal, called active from +8 up or from −8 down.
Assay [6] in a line: plasmodial surface anion channel blockers, osmotic lysis – cell-based, P. falciparum Indochina, OD700, 18 h, primary screen (AID 1157). The following applies: P. falciparum Indochina infected erythrocytes, osmotic lysis OD700, 18 h; higher = more signal, called active from +8 up or from −8 down.
Assay [7] can be described thus: S6 kinase pathway phospho-S6 level changes – cell-based, A549, cytoblot, luminescence, serum-stimulated, primary screen (AID 1158).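 Further: serum-stimulated A549 lung adenocarcinoma cells; signal is phosphorylated S6 detected by cytoblot immunostaining with HRP secondary.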 Particulars: 5 h, higher = more signal.
In assay [8] the target is NADPH oxidase 2 (Homo sapiens) (UniProt P04839). In words: compounds shifting NOX2 Amplex Red fluorescence – cell-based, HEK293-NOX2, PMA-stimulated, NOX inhibitor project, primary screen (AID 1159). Further: test concentration not given here. The following applies: 45 min, higher = more signal, called active from +8 up or from −8 down.
In assay [9] the target is NADPH oxidase 4 (Homo sapiens) (UniProt Q9NPH5). The assay can be described thus: compounds shifting NOX4 Amplex Red fluorescence – cell-based, HEK293-NOX4, tetracycline-induced, NOX inhibitor project, primary screen (AID 1160). Particulars: HEK293-NOX4, Amplex Red H2O2 fluorescence, 45 min; higher = more signal, called active from +8 up or from −8 down.
Assay [10] deals with NADPH oxidase 5 (Homo sapiens) (UniProt Q96PH1). The assay can be described thus: compounds shifting NOX5 Amplex Red fluorescence – cell-based, HEK293-NOX5, NOX inhibitor project, primary screen (AID 1161). Particulars: HEK293-NOX5, ionomycin, 45 min, higher = more signal.
The nature of assay [11]: compound effects on lung adenocarcinoma cell viability – A549, calcein-AM fluorescence, 48 h, basal, profiling panel (AID 1162). Further: test concentration not given here. The following applies: higher = more signal.
The nature of assay [12]: compound effects on differentiated 3T3-L1 adipocyte viability – cell-based, 3T3-L1 adipocytes, calcein-AM fluorescence, 48 h, basal, profiling panel (AID 1163). Further: test concentration not given here. The following applies: 3T3-L1 adipocytes viability, higher = more signal.
The nature of assay [13]: compound effects on hepatocellular carcinoma cell viability – HepG2, calcein-AM fluorescence, 48 h, basal, profiling panel (AID 1164). Further: test concentration not given here. The following applies: higher = more signal.
A short description of assay [14]: compound effects on multiple myeloma cell viability – MM1S, calcein-AM fluorescence, 48 h, basal, profiling panel (AID 1165).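 Further: viability of MM1S multiple myeloma cells under basal unstimulated conditions; test concentration not given here.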 Particulars: higher = more signal.
Assay [15] is described as follows: calcein-AM signal in unstimulated myeloma cells – cell-based, calcein-AM fluorescence, 48 h, PK04 Diversity Set, profiling panel (AID 1166).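 Further: cells grown under basal conditions without added stimulus; test concentration not given here.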 The following applies: RPMI8226 myeloma viability, higher = more signal.
A short description of assay [16]: JC-1 mitochondrial signal, unstimulated HepG2 cells – cell-based, JC-1 fluorescence, 24 h, 100 nL compound, profiling panel (AID 1167). Further: test concentration not given here. The following applies: HepG2 mitochondrial potential, higher = more signal.
The nature of assay [17]: JC-1 mitochondrial signal, unstimulated adipocytes – cell-based, JC-1 fluorescence, 3T3-L1 adipocytes, 24 h, 100 nL compound, profiling panel (AID 1168). Further: test concentration not given here. The following applies: JC-1 mitochondrial fluorescence, higher = more signal, called active from +8 up or from −8 down.
Assay [18] is described as follows: JC-1 mitochondrial signal, unstimulated myeloma cells – cell-based, JC-1 fluorescence, RPMI8226, 24 h, 100 nL compound, profiling panel (AID 1169). Further: test concentration not given here. The following applies: JC-1 mitochondrial potential fluorescence, higher = more signal.
Assay [19] is described as follows: JC-1 mitochondrial signal, unstimulated MM1S myeloma – cell-based, JC-1 fluorescence, 24 h, 100 nL compound, profiling panel (AID 1170). Further: test concentration not given here. The following applies: MM1S mitochondrial potential, higher = more signal.
Assay [20] is described as follows: resazurin metabolic signal in A549 cells – cell-based, resazurin fluorescence, 24 h, PK04 Diversity Set, profiling panel (AID 1171). Further: test concentration not given here. Particulars: A549 viability, higher = more signal, called active from +8 up or from −8 down. On the technique in general: Alamar Blue is a resazurin reagent that responds to reducing activity.

NADPH oxidase 2 (Homo sapiens), sequence (P04839 whole entry, looked up): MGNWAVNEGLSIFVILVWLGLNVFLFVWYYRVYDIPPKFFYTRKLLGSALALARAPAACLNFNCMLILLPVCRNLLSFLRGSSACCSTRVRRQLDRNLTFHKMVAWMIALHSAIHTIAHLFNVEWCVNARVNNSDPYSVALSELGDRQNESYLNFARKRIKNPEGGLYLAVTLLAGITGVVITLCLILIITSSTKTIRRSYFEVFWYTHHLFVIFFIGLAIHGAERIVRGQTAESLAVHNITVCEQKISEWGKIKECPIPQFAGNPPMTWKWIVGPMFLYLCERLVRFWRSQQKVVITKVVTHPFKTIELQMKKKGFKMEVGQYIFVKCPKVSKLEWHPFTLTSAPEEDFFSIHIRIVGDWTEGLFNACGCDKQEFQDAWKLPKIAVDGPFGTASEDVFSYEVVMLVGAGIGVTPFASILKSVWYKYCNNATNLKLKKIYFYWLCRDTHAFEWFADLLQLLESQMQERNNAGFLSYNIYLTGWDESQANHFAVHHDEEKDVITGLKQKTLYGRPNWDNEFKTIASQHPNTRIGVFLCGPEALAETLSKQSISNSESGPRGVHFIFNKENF
NADPH oxidase 5 (Homo sapiens), sequence (Q96PH1 whole entry, looked up): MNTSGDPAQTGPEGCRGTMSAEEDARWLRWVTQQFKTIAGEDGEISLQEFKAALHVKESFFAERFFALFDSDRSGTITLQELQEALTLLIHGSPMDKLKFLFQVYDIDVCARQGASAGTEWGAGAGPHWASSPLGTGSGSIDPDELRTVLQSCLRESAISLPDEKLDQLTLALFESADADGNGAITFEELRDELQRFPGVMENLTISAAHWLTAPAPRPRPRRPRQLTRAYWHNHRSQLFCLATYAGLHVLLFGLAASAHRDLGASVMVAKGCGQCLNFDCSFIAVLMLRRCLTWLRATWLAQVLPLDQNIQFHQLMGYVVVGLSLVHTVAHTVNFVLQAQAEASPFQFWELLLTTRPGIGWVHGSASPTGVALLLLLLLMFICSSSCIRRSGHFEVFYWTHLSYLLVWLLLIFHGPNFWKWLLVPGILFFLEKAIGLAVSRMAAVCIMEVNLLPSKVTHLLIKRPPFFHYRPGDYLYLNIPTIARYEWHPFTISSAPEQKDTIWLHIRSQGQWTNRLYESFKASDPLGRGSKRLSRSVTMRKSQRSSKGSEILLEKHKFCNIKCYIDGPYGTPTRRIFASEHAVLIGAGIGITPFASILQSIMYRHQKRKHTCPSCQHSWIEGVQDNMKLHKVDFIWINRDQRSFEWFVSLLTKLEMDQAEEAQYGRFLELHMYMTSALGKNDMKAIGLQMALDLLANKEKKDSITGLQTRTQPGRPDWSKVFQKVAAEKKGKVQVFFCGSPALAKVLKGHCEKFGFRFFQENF
NADPH oxidase 4 (Homo sapiens), sequence (Q9NPH5 whole entry, looked up): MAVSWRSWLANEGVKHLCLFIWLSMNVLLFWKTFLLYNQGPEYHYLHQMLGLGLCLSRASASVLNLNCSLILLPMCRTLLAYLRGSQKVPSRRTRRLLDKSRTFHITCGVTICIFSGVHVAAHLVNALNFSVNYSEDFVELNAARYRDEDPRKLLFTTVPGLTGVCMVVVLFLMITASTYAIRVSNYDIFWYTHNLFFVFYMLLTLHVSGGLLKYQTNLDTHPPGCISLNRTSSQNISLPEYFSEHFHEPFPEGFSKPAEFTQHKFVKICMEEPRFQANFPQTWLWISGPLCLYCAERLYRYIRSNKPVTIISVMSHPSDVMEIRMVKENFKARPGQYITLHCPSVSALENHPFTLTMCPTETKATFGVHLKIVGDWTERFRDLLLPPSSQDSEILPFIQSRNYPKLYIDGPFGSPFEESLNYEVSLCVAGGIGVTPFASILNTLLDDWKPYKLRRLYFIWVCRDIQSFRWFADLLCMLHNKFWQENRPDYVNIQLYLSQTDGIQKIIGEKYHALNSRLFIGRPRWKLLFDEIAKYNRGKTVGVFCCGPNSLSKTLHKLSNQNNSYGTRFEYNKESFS

Take `O=C1C=C[C@@H](O)[C@@H]2[C@@H]3C(=O)N(c4ccc(F)cc4F)C(=O)[C@@H]3CC[C@@H]12`: the z-score was 0.262 (inactive) in [1]; 0.337 (inactive) in assay [3]; -1.44 (inactive) in assay [4]; -0.562 (inactive) in assay [5]; -1.9 (inactive) in assay [6]; 1.44 in [7]. The z-score was -0.632 (inactive) in assay [8]; 0.267 (inactive) in [9]; 0.713 in assay [10]; 0.0767 in assay [11]; 0.244 in assay [12]; 1.04 in assay [13]. For the same compound, the z-score in assay [14] is 0.157; in assay [15] it was -1.1; in assay [16], 0.991; in [17], 0.46 (inactive); in [18] it was -0.322; in assay [19], 0.921. Also, in [20], the z-score was -1.47 (inactive). For the same compound, the composite z-score in [2] was -0.0559.
Regarding `O=C1[C@H]2[C@H]3[C@H](O)[C@H](O)CC(=NOC[C@@H](O)COCc4ccco4)[C@H]3CC[C@H]2C(=O)N1C[C@@H]1CCCO1`, the z-score is -0.362 (inactive) in assay [1]; 0.342 (inactive) in assay [3]; 0.276 (inactive) in [4]; -0.425 (inactive) in [5]; 0.33 (inactive) in assay [6]; -0.637 in assay [7]. For the same compound, the z-score was 0.276 (inactive) in assay [8]; 0.557 (inactive) in assay [9]; -0.0426 in assay [10]; -0.0501 in [11]; -1.11 in [12]; -1.22 in assay [13]. The z-score is 0.313 in assay [14]; -0.907 in assay [15]; -0.809 in [16]; -0.605 (inactive) in assay [17]; -0.271 in assay [18]; -0.278 in assay [19]. In addition, the z-score in [20] was 0.622 (inactive). Besides, the composite z-score in [2] was -0.324.
For `CO[C@@H]1C=CCC(=O)N[C@@H](C)C(=O)OC[C@@H](OC)[C@H](C)CCCC(=O)OC[C@H]1C`, the z-score in [1] was 0.0058 (inactive); in [3], -1.15 (inactive); in assay [4] it was -1.22 (inactive); in assay [5], -0.683 (inactive); in assay [6] it was -2.43 (inactive); in assay [7], -0.417. Further, the z-score in [8] was 0.57 (inactive); in assay [9] it was 0.957 (inactive); in assay [10] it was 0.645; in assay [11], 0.942; in assay [12], -0.226; in [13] it was -0.0306. Also, the z-score in [14] is 0.188; in [15] it was -0.0539; in [16], -0.0819; in [17], 0.225 (inactive); in assay [18] it was 0.236; in assay [19] it was -0.392. Moreover, in assay [20], the z-score is 0.471 (inactive). Further, in assay [2], the composite z-score is 0.0816.
As for `C[n+]1ccc(-c2ccc(CO)cc2)cc1`, the z-score in assay [1] is 0.209 (inactive); in assay [3], -0.8 (inactive); in assay [4], -0.376 (inactive); in assay [5] it was -1.05 (inactive); in assay [6], -0.0148 (inactive); in [7] it was -0.6. In addition, the z-score in assay [8] was -0.225 (inactive); in [9], -0.0911 (inactive); in [10] it was -3.04; in [11], -1.45; in [12], -0.84; in assay [13], -0.0981. The z-score in assay [14] was -0.31; in assay [15] it was -0.196; in assay [16] it was -1.04; in [17], -0.872 (inactive); in assay [18] it was -0.634; in assay [19], 0.236. For the same compound, the z-score in assay [20] was -0.939 (inactive). In addition, the composite z-score in assay [2] is -0.0303.
